Assay results as given in PubChem BioAssay (NCATS).
Inconclusive results are not listed. Active and inactive are the calls of the source. The call rests on the fitted dose curve; in most records, active means well fitted curve in the direction sought with a large enough effect; inconclusive means small, poorly fitted or top-dose-only effect, or another doubt; inactive means no such curve, though single readings can be large; an effect the other way counts as inactive or inconclusive. Where a SMILES comes first, the peptide text is derived from it. The star is where a group is joined. PhAc = O=C(Cc1ccccc1)*

Assays:
[1] = molecular target: Glutathione peroxidase 1 (Homo sapiens) (UniProt P07203); assay: Primary qHTS Assay for Inhibitors of Recombinant Selenoprotein Glutathione Peroxidase 1 (GPX1) (AID 1845191); further: nearly all actives have a fitted effect of over 65% in size; on activity, negative = inhibition: on the % scale 0 is the no-effect control and ±100 the full control effect
Summary of the method: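 NADPH consumption tracked by fluorescence at 340/450 nm between t=0 and t=15 min, room temperature. Final mix: 10 nM GPX1, 100 nM glutathione reductase, 1 mM GSH, 0.5 mM NADPH, 0.5 mM cumene hydroperoxide, 0.01% BSA; 30 min compound–enzyme preincubation.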

[2] = molecular target: Phospholipid hydroperoxide glutathione peroxidase GPX4 (Homo sapiens) (UniProt P36969); assay: Primary qHTS Assay for Inhibitors of Recombinant Selenoprotein Glutathione Peroxidase 4 (GPX4) (AID 1845192); further: nearly all actives have a fitted effect of over 65% in size; on activity change, negative = inhibition: series mostly up to about 50 µM; on the % scale 0 is the no-effect control and ±100 the full control effect
Summary of the method: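 NADPH consumption followed by fluorescence at 340/450 nm, t=0 and after 15 min at room temperature. Reaction started with cumene hydroperoxide (0.5 mM final) after 30 min compound–GPX4 preincubation; final 200 nM GPX4, 100 nM GR, 1 mM GSH, 0.5 mM NADPH.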

[3] = molecular target: Luciferin 4-monooxygenase (Photinus pyralis) (UniProt P08659); assay: Primary firefly luciferase (FLuc) qHTS assay for identification of artifact compounds. (AID 1845220); further: nearly all actives have a fitted effect of over 60% in size;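 on activity change, negative = inhibition: series mostly up to about 54 µM; plate controls were DMSO vehicle for no effect and no enzyme for full effect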
Summary of the method: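 Compounds sat 15 min at room temperature with 10 uM luciferin and 10 uM ATP (pH 7.6 Tris acetate). Firefly luciferase (10 nM final) was then added, and luminescence was read 5 min later. Data normalized to no-enzyme and DMSO controls were Hill-fitted.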

[4] = Primary fluorescence-based thiol-reactive (MSTI) qHTS assay for identification of artifact compounds. (AID 1845221); further: nearly all actives have a fitted effect of over 65% in size; further: potency means the concentration at half of the fitted maximal effect;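 on activity change, negative = thiol reactive: series mostly up to about 54 µM; thiol-reactive compounds lower the probe fluorescence signal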
Summary of the method: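 Reactivity toward the thiol probe MSTI (4 uM) is scored by fluorescence at Ex/Em 525/598 nm after 1 h at room temperature. Acetyl-MSTI and MSTI define the activity scale.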

[5] = tested on: Nanoluciferase (engineered Oplophorus gracilirostris luciferase); assay: Primary Nanoluciferase (NLuc) qHTS assay for identification of artifact compounds. (AID 1845222);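 further: series mostly up to about 54 µM; 0% = DMSO and -100% = no enzyme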
Summary of the method: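 Luminescence from secreted NLuc (filtered, 1:55-diluted S16 cell medium) read 5 min after Nano-Glo substrate; compounds preincubated 15 min, RT. Hill fits of inhibition normalized to DMSO and no-enzyme.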

Chain of Glutathione peroxidase 1 (Homo sapiens) (P07203 whole entry, looked up): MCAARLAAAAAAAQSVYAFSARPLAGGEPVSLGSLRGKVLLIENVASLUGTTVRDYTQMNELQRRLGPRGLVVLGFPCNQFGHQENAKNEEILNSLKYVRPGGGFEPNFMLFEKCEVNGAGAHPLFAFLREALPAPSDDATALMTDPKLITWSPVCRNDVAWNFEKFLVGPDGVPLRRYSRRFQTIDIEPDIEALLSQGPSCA
Chain of Phospholipid hydroperoxide glutathione peroxidase GPX4 (Homo sapiens) (P36969 whole entry, looked up): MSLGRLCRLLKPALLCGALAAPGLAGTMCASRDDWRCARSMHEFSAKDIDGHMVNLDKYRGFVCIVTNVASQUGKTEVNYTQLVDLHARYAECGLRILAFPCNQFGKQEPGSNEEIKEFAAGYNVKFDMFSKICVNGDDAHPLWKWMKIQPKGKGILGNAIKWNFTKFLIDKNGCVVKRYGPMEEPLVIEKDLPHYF

C=C1CC[C@@]2(OC1)O[C@H]1CC3[C@@H]4CC=C5C[C@@H](O)C[C@@H](O[C@@H]6OC[C@H](O)[C@H](O)[C@H]6O[C@@H]6O[C@@H](C)[C@H](O)[C@@H](O)[C@H]6O)[C@]5(C)C4CC[C@]3(C)[C@H]1[C@@H]2C (stereo not given in full)
inactive: Potency [1] | Potency [2] | Potency [3] | Potency [4] | Potency [5]

CC(C)C1NC(=O)CNC(=O)C2CCCN2C(=O)C(Cc2c[nH]c3ccccc23)NC(=O)CNC(=O)C(Cc2ccc(O)cc2)NC(=O)CNC1=O (stereo not given) (cyclo(GVGYGWP); configuration not given here)
inactive: Potency [1] | Potency [2] | Potency [3] | Potency [4] | Potency [5]

CCOC(=O)CNC(=O)[C@@H]1CCCN1C(=O)Cc1ccccc1 (PhAc-Pro-Gly-OEt)
inactive: Potency [1] | Potency [2] | Potency [3] | Potency [4] | Potency [5]

C/C=C/C(=O)OC1/C=C/C(O)C(OC(C)=O)CCC(=O)OC1C (stereo not given)
inactive: Potency [1] | Potency [2] | Potency [3] | Potency [4] | Potency [5]

COC(=O)C1=COC(OC2OC(CO)C(O)C(O)C2O)C2C(COC(=O)/C=C/c3ccc(O)c(O)c3)C(O)C(O)C12 (stereo not given)
inactive: Potency [1] | Potency [2] | Potency [3] | Potency [5]
active: Potency [4] 2510 nM

CC(/C=C/C=C(\C)C(=O)O[C@@H]1O[C@H](CO[C@@H]2O[C@H](CO)[C@@H](O)[C@H](O)[C@H]2O)[C@@H](O)[C@H](O)[C@H]1O)=C\C=C\C=C(C)\C=C\C=C(/C)C(=O)O[C@@H]1C[C@](O)(C(=O)O)C[C@@H](O)[C@H]1OC(=O)/C=C/c1ccc(O)c(O)c1
active: Potency [4] 450 nM
inactive: Potency [1] | Potency [2] | activity change, negative = inhibition [3] -0.112% [at 11.6 µM] | activity, negative = inhibition [5] -29.7% [at 11.6 µM]

Cc1ccc(COC(=O)N2CC[C@@H](CNc3ncccn3)[C@@H](F)C2)cc1
inactive: Potency [1] | Potency [2] | Potency [3] | Potency [4] | Potency [5]

COc1cc(C)c(C(=O)NC2C(C)OC(OC3CCC(C)C4C3C=C(C)C3/C(C)=C\CC/C(C)=C/C5(C)C=C(C(=O)O)C(C)CC56OC(=O)/C(=C(\O)C34C)C6=O)C(O)C2(C)O)c(O)c1 (stereo not given)
inactive: Potency [1] | Potency [2] | outcome [3] inactive [at 11.6 µM] | activity change, negative = thiol reactive [4] 188% [at 11.5 µM] | activity, negative = inhibition [5] 4.93% [at 11.6 µM]

COc1cc(C(C)=O)ccc1O[C@@H]1O[C@H](CO[C@@H]2OC[C@@H](O)[C@H](O)[C@H]2O)[C@@H](O)[C@H](O)[C@H]1O
inactive: Potency [1] | Potency [2] | Potency [3] | Potency [4] | Potency [5]

CC1CCC2C(C)(C)[C@H](O)CC[C@]2(C)C12Cc1c(O)cc3c(c1O2)CN(C(CCC(=O)O)C(=O)O)C3=O (stereo not given in full)
inactive: Potency [1] | Potency [2] | Potency [3] | Potency [4] | Potency [5]

C/C=C(\C)C(=O)OC[C@H]1O[C@@H](O[C@H]2[C@@H](O[C@H]3O[C@H](COC(=O)/C(C)=C/C)[C@@H](O)[C@H](O)[C@H]3O[C@@H]3O[C@H](COC(=O)/C(C)=C/C)[C@@H](O)[C@H](OC(=O)/C(C)=C/C)[C@H]3O)O[C@H](COC(=O)/C(C)=C/C)[C@@H](O)[C@@H]2O)[C@H](O)[C@@H](O)[C@@H]1O
inactive: Potency [1] | Potency [2] | activity change, negative = inhibition [3] 3.11% [at 11.6 µM] | activity change, negative = thiol reactive [4] 8.85% [at 11.5 µM] | activity, negative = inhibition [5] 0.483% [at 11.6 µM]

CC(=O)OC12CC(C)C(OC(=O)c3ccccc3)C1/C=C(/C)C(OC(=O)c1ccccc1)CC(=O)C(C)(C)/C=C/C(C)C2=O (stereo not given)
inactive: Potency [1] | Potency [2] | Potency [3] | Potency [4] | Potency [5]

CC(C)CC(=O)OC[C@@]1(O)C[C@@]23CC[C@H]4[C@@](C)(CCC[C@@]4(C)C(=O)O)[C@@H]2CC[C@@H]1C3
inactive: Potency [1] | Potency [2] | Potency [3] | Potency [4] | Potency [5]

O=C(OC[C@H]1O[C@H](O[C@]2(CO)O[C@H](CO)[C@@H](O)[C@@H]2O)[C@H](O)[C@@H](O)[C@@H]1O)c1ccc(O)cc1
inactive: Potency [1] | Potency [2] | Potency [3] | Potency [4] | Potency [5]

C[C@@H]1O[C@@H](O[C@H]2[C@H](OC(=O)[C@]34CCC(C)(C)C[C@H]3C3=CCC5[C@@]6(C)C[C@@H](O)[C@@H](O[C@@H]7O[C@H](CO)[C@@H](O)[C@H](O)[C@H]7O)[C@@](C)(CO)C6[C@H](O)C[C@@]5(C)[C@]3(C)CC4)OC[C@H](O)[C@@H]2O)[C@H](O)[C@H](O[C@@H]2OC[C@](O)(CO)[C@H]2O)[C@H]1O[C@@H]1OC[C@@H](O)[C@H](O[C@H]2O[C@H](C)[C@@H](O)[C@H](O)[C@@H]2O)[C@H]1O (stereo not given in full)
inactive: Potency [1] | Potency [2] | activity change, negative = inhibition [3] 1.3% [at 11.6 µM] | activity change, negative = thiol reactive [4] 412% [at 11.5 µM] | activity, negative = inhibition [5] 0% [at 11.6 µM]
